Screens deposited in PubChem BioAssay by National Center for Advancing Translational Sciences (NCATS).
Most compounds without a hit are left out; they make up all but 5.9% or so of the library.
Gal4-VP16 FLuc: counter-screen for ROR gamma inhibitors: Gal4-VP16 reporter | Drosophila S2 Gal4-VP16 UAS-luciferase, luminescence, 20 h | Potency, µM (top dose mostly 53.6 µM), for inactives: at the highest dose activity, negative = inhibition, most hits filed as inhibitors | actives 3.5% (n = 310,000) | AID 2546;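 further: Gal4-VP16 expression switched on by copper sulfate through the metallothionein promoter; potency means the concentration at half of the fitted maximal effect; nearly all actives have a fitted effect of over 50% in size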
TrxR1 inh: rat TrxR1 inhibition | O89049 | recombinant rTrxR1, NADPH fluorescence consumption, selenite substrate | Potency, µM (highest dose often 114 µM), inactives show top-dose activity change, negative = inhibition, usual class: inhibitors | actives 1% (n = 390,000); further: potency means the concentration at half of the fitted maximal effect; nearly all actives have a fitted effect of over 65% in size
Target sequence (O89049 whole entry, looked up): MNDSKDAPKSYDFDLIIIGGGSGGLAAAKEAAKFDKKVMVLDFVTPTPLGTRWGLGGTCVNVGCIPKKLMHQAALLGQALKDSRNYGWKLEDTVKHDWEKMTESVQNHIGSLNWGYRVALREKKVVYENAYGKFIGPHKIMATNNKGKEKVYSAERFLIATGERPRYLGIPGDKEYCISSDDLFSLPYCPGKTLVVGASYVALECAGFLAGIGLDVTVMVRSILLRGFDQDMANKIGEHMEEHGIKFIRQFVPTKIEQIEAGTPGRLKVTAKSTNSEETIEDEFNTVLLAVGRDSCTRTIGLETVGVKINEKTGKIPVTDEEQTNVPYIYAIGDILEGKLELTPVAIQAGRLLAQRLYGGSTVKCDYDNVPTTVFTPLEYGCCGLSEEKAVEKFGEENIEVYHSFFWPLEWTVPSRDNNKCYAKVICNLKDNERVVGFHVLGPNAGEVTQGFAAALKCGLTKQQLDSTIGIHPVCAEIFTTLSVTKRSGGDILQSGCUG
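Rat TrxR1 (90 nM in the dispensed reagent) was pre-reduced with 400 uM NADPH for 5 min at room temperature, then incubated with compound for 15 min. After 400 uM selenite was added, NADPH fluorescence (Ex 340/Em 450 nm) was followed for 8 min.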
RORg inh: inhibitors of mouse ROR gamma transcriptional activity | P51450 | Drosophila S2 Gal4-RORgamma UAS-luciferase reporter, 20 h | Potency, µM (top dose mostly 53.6 µM), for the others: top-dose activity change, negative = inhibition, usual class: inhibitors | actives 5.4% (n = 310,000) | AID 2551; further: potency means the concentration at half of the fitted maximal effect; nearly all actives have a fitted effect of over 60% in size
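Drosophila S2 cells stably expressing Gal4-DBD/mouse RORγ fusion under metallothionein promoter plus UAS-luciferase; compound 1 h, then 700 uM CuSO4 induction for 20 h at ambient temperature; inhibition read as reduced luminescence.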
TrxR1 substrate: is turned over as a substrate by rat TrxR1; O89049; purified TrxR1 substrate turnover, NADPH consumption readout; Potency, µM (doses to about 114 µM), without a hit: top-dose activity change, negative = substrate turnover; actives 0.01% (n = 390,000); AID 588456; further: potency means the concentration at half of the fitted maximal effect; nearly all actives have a fitted effect of over 50% in size
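Rat TrxR1, dispensed at 90 nM, was prereduced with 400 uM NADPH (final) for 5 min at ~22 deg C, then incubated with compound 15 min before 400 uM selenite. A first-read NADPH fluorescence drop versus no-compound background flagged substrates.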
FBPA coupling cs: inhibits coupling enzyme system, counter-screen for aldolase hits; coupling enzyme system counterscreen, AmpLite Red fluorescence; activity change, negative = inhibition, % at 58.2 µM, hits read low; actives 0.67% (n = 290,000); in the data active means activity change below about -30%
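Activity here indicates interference with the coupling reaction, not aldolase inhibition. Compounds at 57.5 uM final met coupling enzymes for 10 min at RT; substrate and AmpLite Red detection followed, with a 525/598 nm fluorescence read after 20 min.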
GALK inh: blocks human galactokinase activity; actives 0.007% (n = 270,000); P51570; Purified GALK, Kinase-Glo residual ATP luminescence; Potency, µM (titrated, usually from 57.5 µM), for inactives: at the highest dose activity change, negative = inhibition, most hits filed as inhibitors; further: potency means the concentration at half of the fitted maximal effect
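Quantitative HTS: GALK 5 nM, ATP 35 uM, galactose 100 uM, 1 h room temperature, then luciferase-based ATP detection.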
Numbers without * were called inactive; u = inconclusive; x = not tested or not shown; ! = not confirmed by another sample; [ ] = remark or other dose. Unless noted, the call rests on the fitted dose curve; in most records, active means well fitted curve in the direction sought with a large enough effect; inconclusive means small, poorly fitted or top-dose-only effect, or another doubt; inactive means no such curve, though single readings can be large; an effect the other way counts as inactive or inconclusive. On the % scale 0 is the no-effect control and ±100 the full control effect.

SMILES	Gal4-VP16 FLuc	TrxR1 inh	RORg inh	TrxR1 substrate	FBPA coupling cs	GALK inh
O=C(Nc1nc(-c2nc3ccccc3s2)cs1)C1CC1	u	u	5.62µM*	-11.6%	-13.5	-1.9%
Cc1c(C(=O)Oc2ccc(Br)cc2)sc2ncn(Cc3ccccc3F)c(=O)c12	x	24.2%[57.1 µM]	x	2.0%[57.1 µM]	x	x
COc1cnc(-c2ccccn2)nc1Oc1c(C)cccc1C	20µM*	u	7.08µM*	-6.6%	-1.6	0.6%
Cc1ccc(-n2ncc(C(=O)NCCN3CCN(C)CC3)c2C2CCN(C(=O)OC(C)(C)C)CC2)cc1	x	-22.7%	x	-7.5%	x	x
O=C(NC(=S)Nc1ccccc1CO)C1CCCCC1	x	8.8%	x	5.6%	x	x
CCCOC(=O)c1cc(-c2ccc(/C=C3/C(=O)N(C)C(=O)C(C#N)=C3C)o2)ccc1Cl	x	17.8µM*	x	2.2%	x	x
O=[N+]([O-])c1c(Nc2cccc(O)c2)cc(Cl)c2nonc12	u	0.891µM*	-1.1%[1.91 µM]	-15.8%	-2.9	-5.8%
COC(=O)N/N=C/c1ccccc1OCc1ccccc1	0.7%	8.9%	u	7.4%	2.9	-1.4%
COc1cccc(C(=O)NN2CC(O)=C(c3nc(C)cs3)C2=N)c1	-2.8%	2.4%	11.3%	-3.3%	2.4	0.9%
CC(Oc1ccccc1F)C(=O)NNC(=O)c1ccc(F)c(S(=O)(=O)N2CCOCC2)c1 (stereo not given)	7.6%	-0.5%	5.8%	-5.2%	x	-2.5%
CCOC(=O)C1CCCN(c2cc(NCCCO)c([N+](=O)[O-])c3nonc23)C1 (stereo not given)	-1.7%	x	34.2%	x	-2.9	1.1%
Cc1nnc(NC(=O)c2ccc(S(=O)(=O)N3CCc4ccccc4C3)cc2)o1	5.01µM*	4.5%	1.26µM*	-3.2%	0.7	0.2%
Cc1ccc(S(=O)(=O)N2CCOCC2)cc1C(=O)NCc1ccc2c(c1)OCO2	4.2%	-2.1%[57.1 µM]	-1.7%	6.0%[57.1 µM]	5.0	-0.2%
CC(=O)N1CCc2cc(S(=O)(=O)C(C)CC(=O)NCc3ccc(C)o3)ccc21 (stereo not given)	-7.5%	11.5%[57.1 µM]	1.7%	-8.0%[57.1 µM]	1.3	-0.1%
Cc1[nH]c2ccccc2c1C(=O)COC(=O)C1CCC1	-7.8%	-5.7%	13.5%	-8.8%	1.8	1.1%
CCN(C(=S)NC(=O)Cc1ccc(OC)cc1)c1ccccc1	x	16.0%	x	3.8%	x	x
Cc1cccc(OCCCCc2c(C)n[nH]c2C)c1C	u	21.6%	14.1µM*	4.7%	-0.9	-2.3%
COC(=O)C(CC(=O)c1cccc(OC)c1)c1ccc(F)cc1 (stereo not given)	-12.5%	4.0%	7.0%	-5.9%	-0.9	-2.0%
C/C=C1\COC(C(=O)NCCCN2CCCC2=O)(C(F)(F)F)C=C1C=C(C)C (stereo not given)	u	3.16µM*	u	-5.4%	-0.7	x
CCN(CC)c1ccc(NC(=O)COC(=O)C23CCC(=O)N2c2ccccc2S3)cc1 (stereo not given)	-3.8%	-9.4%	25.1%	-9.3%	-32.1*	-0.4%
CCOC(=O)N/N=C/c1cn(Cc2ccc(F)cc2)c2ccccc12	-4.5%	16.2%	-7.9%	1.2%	-1.1	-1.6%
COc1ccc(C(NC(C)=O)c2ccc3cccnc3c2O)c(OC)c1 (stereo not given)	4.47µM*	1.3%[57.1 µM]	u	-5.1%	0.1	5.3%
CC(C)=N/N=C1/NC(=O)C(c2ccc(Cl)cc2)S1 (stereo not given)	x	2.5%	x	3.0%	x	x
CCO/C=C1/C(=O)N(Cc2ccccc2)C(=O)c2ccccc21	-6.4%	-17.6%	-15.8%	-9.0%	-44.4*	-3.4%
O=c1cc(CSc2nc(NCc3ccccc3)c3ccccc3n2)nc2ccc(Cl)cn12	21.2%	-16.6%	4.47µM*	6.7%	1.0	1.4%
SMILES	Gal4-VP16 FLuc	TrxR1 inh	RORg inh	TrxR1 substrate	FBPA coupling cs	GALK inh
COc1ccc(NC(=S)c2ccc(N(C)C)cc2)cc1	21.4%	-8.3%	u	-1.7%	-1.0	0.2%
CCCn1c(=S)[nH]c2sc3c(c2c1=O)CCCC3	0.891µM*	u	0.282µM*	-4.5%	1.2	-2.6%
Cc1nc([N+](=O)[O-])c(SCC(N)=O)n1Cc1ccccc1	-7.1%	5.8%[57.1 µM]	-18.6%	4.5%[0.0914 µM]	3.2	3.7%
CCOC(=O)COc1ccc(/C=C/[N+](=O)[O-])c(OCC(=O)OCC)c1	u	u	u	3.1%	-0.2	-3.2%
CCCN(CC1CC1)C(=S)NC(=O)c1ccc(S(=O)(=O)N2CCOCC2)cc1	0.891µM*	-13.3%	0.355µM*	5.0%	2.6	7.3%
Cc1ccc2nc(-c3ccc(NC(=O)C4CCCO4)cc3)[nH]c2c1 (stereo not given)	7.08µM*	11.0%	6.31µM*	24.8%	-3.9	5.4%
NC(=O)c1cccc(N)c1	1.8%	-9.8%[57.1 µM]	-19.7%	7.4%[57.1 µM]	0.8	x
COc1ccc(Cc2n[nH]c(=S)n2Cc2ccccc2)cc1Cl	-3.2%	6.4%[57.1 µM]	-4.6%	3.5%[57.1 µM]	0.5	-1.2%
CC1CC(C)CN(C(=O)c2ccc3c(=O)n(Cc4ccc5c(c4)OCO5)c(=S)[nH]c3c2)C1 (stereo not given)	10µM*	4.5%	3.55µM*	-0.7%	12.4	-1.6%
CCN(CC)c1ccc2c(c1)CCCN2	u	x	2.82µM*	x	1.6	-2.8%
N#C/C(=C\c1cc(Br)ccc1F)C(=O)NC1CC1	-1.3%	20µM*	13.6%	-1.5%	x	0.2%
O=C(CCCN1C(=O)/C(=C/c2ccccc2)SC1=S)Nc1cccc(O)c1	7.08µM*	15.0%	u	-8.3%	-0.6	2.5%
CCCCn1nnc(NC(=O)COc2ccc(Cl)c(C)c2)n1	0.5%	-3.5%	5.0%	-3.5%	3.1	-2.7%
C[C@@H]1COC(=O)[C@@H](CC(=O)OC(C)(C)C)C/C=C\C[C@@H](CC(=O)N(CCO)Cc2ccccc2)C(=O)N1	x	13.8%	x	-1.0%	x	x
COc1ccc(NC(=S)N2CCN(C(c3ccccc3)c3ccccc3)CC2)c(OC)c1	u	24.0%[57.1 µM]	5.01µM*	5.5%[57.1 µM]	2.8	5.3%
CC(=C/C(=O)O)/C=C/c1ccco1	u	28.2µM*	u	-12.3%	-1.6	x
Cc1cccc(N(CC(=O)NCC2CCCO2)C(=O)CCC(=O)Nc2cc(C)on2)c1 (stereo not given)	3.8%	10.9%	7.5%	4.8%	0.4	-4.1%
CCOC(=O)Nc1ccc(Oc2ccccc2)cc1	11.2%	0.0%	u	1.3%	-0.6	0.2%
CCc1ccc(/C=N/NC(=O)c2cc(C)on2)s1	5.62µM*	-21.4%[57.1 µM]	5.62µM*	-9.6%[57.1 µM]	5.5	0.2%
N=C1SC(c2ccccc2)C(=O)N1c1ncc(Cc2ccccc2Cl)s1 (stereo not given)	1.26µM*	-23.5%	1.41µM*	-6.6%	9.1	-0.7%
CC1(C)Cc2c(sc3ncnc(NNC(=S)NCc4ccccc4)c23)CO1	3.16µM*	15.1%	2.24µM*	2.5%	2.7	x
Nc1c(-c2ccccn2)cnn1-c1nc(-c2ccc(F)cc2)cs1	-13.8%	12.4%	5.01µM*	-0.2%	1.1	0.3%
